Measured values reported in PubChem BioAssay (Tox21).
Records with an inconclusive call do not appear. Activity calls are given as the source filed them. Unless noted, calls come from the whole dose curve; as a rule, active = well fitted curve in the direction sought with a large enough effect in the repeat runs; inconclusive = weak or mixed curves; inactive = no such curve, though single readings can be large; an effect the other way counts as inactive or inconclusive.

Tests used:
[1] = qHTS assay to identify small molecule antagonists of the estrogen related receptor (ERR) signaling pathway from Tox21 library - cell viability counter screen (AID 1224834); note: nearly all actives have a fitted effect of over 30% in size
Method in brief: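 CellTiter-Fluor fluorescence, read after 30 min at 37 C, measures viability of ERR cells. Cells plated at 2,000/well and incubated 6 h before pin-tool compound addition, then exposed 17.5 hours at 37 C.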

[2] = biological target: Luciferin 4-monooxygenase (Photinus pyralis) (UniProt P08659); test: qHTS assay to identify small molecule inhibitors of firefly luciferase (AID 1224835); note: nearly all actives have a fitted effect of over 25% in size
Method in brief: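 Inhibition of purified Photinus luciferase is measured by luminescence. Substrate levels (D-luciferin, ATP) sit at their KM values. Each compound is tested in a concentration series.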

[3] = qHTS assay to identify small molecule agonists of the constitutive androstane receptor (CAR) signaling pathway - cell viability counter screen (AID 1224836); note: nearly all actives have a fitted effect of over 45% in size
Method in brief: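 Double-stable HepG2 hepatoma cells (hCAR plus CYP2B6-2.2kb) are treated for 23 h at 37 C with test compounds in 15-point concentration series. PK11195 at 0.75 uM final is co-added. Cell viability is quantified by CellTiter-Fluor.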

[4] = qHTS assay to identify small molecule antagonists of the constitutive androstane receptor (CAR) signaling pathway - cell viability counter screen (AID 1224837); note: nearly all actives have a fitted effect of over 45% in size
Method in brief: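 Cytotoxicity counter-screen: CellTiter-Fluor fluorescence after 23 h compound exposure (15-point qHTS) in double-stable HepG2-CYP2B6-hCAR cells, with 50 nM CITCO added.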

[5] = biological target: Nuclear receptor subfamily 1 group I member 3 (Homo sapiens) (UniProt Q14994); test: qHTS assay to identify small molecule agonists of the constitutive androstane receptor (CAR) signaling pathway (AID 1224839);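 note: HepG2 cells stably carrying human CAR and a CYP2B6 luciferase reporter; nearly all actives have a fitted effect of over 15% in size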
Method in brief: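 Readout: firefly luciferase luminescence via ONE-Glo. System: HepG2 double-stable for hCAR and CYP2B6-2.2kb. Conditions: 15-point compound titration, PK11195 at 0.75 uM final, 24 h incubation.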

[6] = qHTS assay to identify small molecule antagonists of the estrogen related receptor signaling pathway with the pleiotropic PPARgamma coactivator (PGC) from Tox21 10K library - cell viability counter screen (AID 1224840; active = well fitted cell-killing curve with a large enough effect in the repeat runs, not every such curve was filed as active; note: nearly all actives have a fitted effect of over 40% in size)
Method in brief: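 Counter-screen for cytotoxicity: after 17.5 h compound exposure at 37 C, CellTiter-Fluor reagent added to PGC/ERR cells for 30 min and fluorescence read. Cells were seeded at 2,000 per well 6 h before dosing.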

[7] = qHTS assay to identify small molecule antagonists of the estrogen related receptor signaling pathway with the pleiotropic PPARgamma coactivator (PGC) from Tox21 10K library (AID 1224841; call rule not given here; note: actives are mostly falling curves and most rising ones were filed inactive; nearly all actives have a fitted effect of over 50% in size)
Method in brief: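 Luminescence (One-Glo, 30 min at room temperature) after 18 h compound treatment at 37 C of PGC/ERR reporter cells plated at 2,000 cells/well and settled 6 h beforehand.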

[8] = qHTS assay to identify small molecule agonists of the estrogen related receptor signaling pathway with the pleiotropic PPARgamma coactivator (PGC) from Tox21 10K library (AID 1224842); note: nearly all actives have a fitted effect of over 15% in size
Method in brief: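 Luminescence from One-Glo (30 min, room temperature) measured after PGC/ERR cells had 18 h at 37 C with pinned compound (23 nL in DMSO). Cells had been seeded at 2,000 per well and pre-incubated 6 h.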

[9] = qHTS assay to identify small molecule agonists of the hypoxia (HIF-1) signaling pathway - cell viability counter screen (AID 1224844; calls by dose curve; note: nearly all actives have a fitted effect of over 50% in size)
Method in brief: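 Cytotoxicity measured by CellTiter-Glo ATP luminescence in the wells also read for beta-lactamase signal. Cells were HRE-bla ME-180 (2,000/well, 0.5% dialyzed FBS), exposed to compounds for 17 h at 37C.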

[10] = qHTS assay to identify small molecule agonists of H2AX (AID 1224845; active = well fitted activation curve with a large enough effect in the signal ratio in the repeat runs, not every such curve was filed as active; the % refers to the signal ratio)
Method in brief: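 Phospho-H2AX Ser139 measured by HTRF (ex 320 nm; em 665 and 620 nm) after 24 hr antibody incubation. Compounds, 15 concentrations, 0.76% DMSO, were applied to CHO-K1 cells for 3hr at 37C before lysis.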

[11] = qHTS assay to identify small molecule agonists of the hypoxia (HIF-1) signaling pathway (AID 1224846; active = well fitted activation curve with a large enough effect in the signal ratio in the repeat runs, not every such curve was filed as active; the % refers to the signal ratio)
Method in brief: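 Compounds added to ME-180 cells carrying hypoxia-response-element beta-lactamase reporter (0.5% dialyzed FBS, 5 h preplating), 17 h at 37C; agonist activity detected by CCF4-AM B/G FRET read-out.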

[12] = qHTS assay to identify small molecule agonists of H2AX - cell viability counter screen (AID 1224847; calls by dose curve;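 note: wild-type CHO-K1 cells; top concentration of the series differs between compounds; nearly all actives have a fitted effect of over 30% in size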)
Method in brief: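 For this counter screen, overnight-attached CHO-K1 cells received test compounds (15 concentrations, 0.76% DMSO final); 3 hr later at 37C, CellTiter-Glo reagent was added and luminescence recorded after 30 min at room temperature.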

[13] = qHTS assay to identify small molecule antagonists of the estrogen related receptor (ERR) signaling pathway from Tox21 library (AID 1224848); note: nearly all actives have a fitted effect of over 50% in size
Method in brief: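 ERR cell line, 2,000 cells/well. 6 h settle, then compound (DMSO) added; 18 h at 37 C; ONE-Glo luminescence after 30 min RT.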

[14] = qHTS assay to identify small molecule agonists of the estrogen related receptor (ERR) signaling pathway from Tox21 library (AID 1224849; calls by dose curve; note: nearly all actives have a fitted effect of over 15% in size); settings: ERR reporter cell line, ONE-Glo luciferase, 18 h; at 92.4 µM (top of the series) unless noted
Method in brief: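 Luminescent agonist read-out (One-Glo, 30-minute room-temperature incubation) following 18-hour compound treatment at 37 C of the ERR cell line, which had been plated 6 hours before dosing.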

[15] = qHTS RealTime-Glo MT Cell Viability Assay in HepG2 cells - 24 hour (AID 1224867); note: nearly all actives have a fitted effect of over 50% in size
Method in brief: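 Compound treatment began 5 h after plating HepG2 cells (600/well) with NanoLuc luciferase and prosubstrate. Plates stayed at 37 C for 40 h; luminescence was captured at six time points, 0 h through 40 h.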

[16] = qHTS RealTime-Glo MT Cell Viability Assay in HEK293 cells - 32 hour (AID 1224868)
Method in brief: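 Quantitative high-throughput screen of the Tox21 10K library in HEK293: cells and RealTime-Glo reagents plated together, compound added at 5 h, luminescence monitored through 40 h at 37 C.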

[17] = A CellTox Green Cytotoxicity Assay to monitor cytotoxicity in HEK293 cells - 0 hour (AID 1224869); note: nearly all actives have a fitted effect of over 50% in size
Method in brief: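 Fluorescence from a DNA-binding dye excluded by viable cells was measured repeatedly in the same HEK293 wells (600 cells/well) during continuous compound exposure at 37 C. Each assay gives one read point: 0, 8, 16, 24, 32 or 40 h.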

[18] = qHTS RealTime-Glo MT Cell Viability Assay in HepG2 cells - 40 hour (AID 1224870); note: nearly all actives have a fitted effect of over 50% in size
Method in brief: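 Real-time viability: cells seeded at 600 per well together with NanoLuc and cell-permeant prosubstrate, compounds added after 5 h incubation. Luminescence tracked at 0, 8, 16, 24, 32 and 40 h of exposure.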

[19] = biological target: Nuclear receptor subfamily 1 group I member 3 (Homo sapiens) (UniProt Q14994); test: qHTS assay to identify small molecule antagonists of the constitutive androstane receptor (CAR) signaling pathway (AID 1224838);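 note: HepG2 cells stably expressing hCAR with CYP2B6 luciferase reporter stimulated by CITCO; nearly all actives have a fitted effect of over 40% in size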
Method in brief: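 Antagonism measured as luciferase signal (ONE-Glo, 30 min, room temperature) in CAR-stimulated cells: HepG2-CYP2B6-hCAR double-stable line exposed 24 hr at 37 C to compound in a 15-point series plus 50 nM CITCO.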

[20] = biological target: Thyrotropin receptor (Homo sapiens) (UniProt P16473); test: qHTS assay to identify small molecule agonists of the thyroid stimulating hormone receptor (TSHR) signaling pathway (AID 1224843; calls by dose curve; note: nearly all actives have a fitted effect of over 45% in size)
Method in brief: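 A cell-based cAMP HTRF format was run in TSHR-transfected HEK293 cells, 800 per well. Treatment: 30 min, room temperature. Detection: 1 h with labelled cAMP and anti-cAMP cryptate. Concentration-response over 15 points, three replicates.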
% is set by controls: 0 for no effect and ±100 for the full control effect.

Nuclear receptor subfamily 1 group I member 3 (Homo sapiens), sequence (Q14994 whole entry, looked up): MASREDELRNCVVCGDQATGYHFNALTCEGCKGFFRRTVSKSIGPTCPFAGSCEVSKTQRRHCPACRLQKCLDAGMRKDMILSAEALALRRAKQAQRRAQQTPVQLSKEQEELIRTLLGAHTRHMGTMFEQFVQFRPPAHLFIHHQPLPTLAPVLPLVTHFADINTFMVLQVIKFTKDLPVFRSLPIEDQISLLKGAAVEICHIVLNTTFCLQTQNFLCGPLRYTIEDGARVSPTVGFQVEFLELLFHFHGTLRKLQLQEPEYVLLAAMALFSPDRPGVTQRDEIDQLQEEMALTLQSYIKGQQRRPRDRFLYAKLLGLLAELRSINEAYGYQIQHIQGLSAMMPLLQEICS
Luciferin 4-monooxygenase (Photinus pyralis), sequence (P08659 whole entry, looked up): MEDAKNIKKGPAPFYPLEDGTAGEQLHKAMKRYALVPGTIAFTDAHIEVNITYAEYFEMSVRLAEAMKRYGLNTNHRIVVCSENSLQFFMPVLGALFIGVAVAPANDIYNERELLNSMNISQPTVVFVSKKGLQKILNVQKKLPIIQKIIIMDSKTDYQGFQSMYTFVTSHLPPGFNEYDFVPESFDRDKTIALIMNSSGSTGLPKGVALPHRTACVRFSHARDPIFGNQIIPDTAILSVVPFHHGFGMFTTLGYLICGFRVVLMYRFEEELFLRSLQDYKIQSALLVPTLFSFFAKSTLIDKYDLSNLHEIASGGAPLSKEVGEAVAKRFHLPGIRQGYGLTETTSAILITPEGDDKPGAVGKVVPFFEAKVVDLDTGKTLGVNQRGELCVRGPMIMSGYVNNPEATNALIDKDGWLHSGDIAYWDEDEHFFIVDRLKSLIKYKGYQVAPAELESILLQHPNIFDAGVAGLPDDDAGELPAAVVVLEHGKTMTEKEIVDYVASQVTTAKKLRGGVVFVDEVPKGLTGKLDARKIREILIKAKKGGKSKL
Thyrotropin receptor (Homo sapiens), sequence (P16473 whole entry, looked up): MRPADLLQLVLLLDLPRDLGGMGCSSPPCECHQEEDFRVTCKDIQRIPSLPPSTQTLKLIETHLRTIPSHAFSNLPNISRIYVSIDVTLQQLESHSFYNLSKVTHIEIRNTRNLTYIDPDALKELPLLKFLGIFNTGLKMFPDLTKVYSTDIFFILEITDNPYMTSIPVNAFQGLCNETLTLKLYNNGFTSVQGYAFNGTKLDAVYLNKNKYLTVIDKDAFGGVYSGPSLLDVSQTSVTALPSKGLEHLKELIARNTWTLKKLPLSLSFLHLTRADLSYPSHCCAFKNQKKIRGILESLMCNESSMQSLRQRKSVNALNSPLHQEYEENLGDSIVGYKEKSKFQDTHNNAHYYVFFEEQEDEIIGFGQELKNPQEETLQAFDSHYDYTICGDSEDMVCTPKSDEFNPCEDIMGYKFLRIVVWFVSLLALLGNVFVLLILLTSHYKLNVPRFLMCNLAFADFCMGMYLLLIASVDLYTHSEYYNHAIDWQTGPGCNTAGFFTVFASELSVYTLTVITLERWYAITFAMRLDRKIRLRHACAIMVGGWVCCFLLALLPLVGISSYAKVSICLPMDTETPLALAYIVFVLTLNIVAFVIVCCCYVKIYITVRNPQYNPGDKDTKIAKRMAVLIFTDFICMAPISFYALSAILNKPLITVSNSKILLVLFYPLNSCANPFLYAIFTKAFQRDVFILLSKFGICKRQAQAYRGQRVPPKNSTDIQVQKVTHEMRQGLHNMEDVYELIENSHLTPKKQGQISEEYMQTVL

CCS(=O)(=O)CCSP(=O)(OC)OC
inactive: Potency [1] | Potency [2] | Potency [3] | Potency [4] | Potency [5] | Potency [6] | Potency [7] | outcome [8] | Potency [9] | Potency [10] | outcome [11] | Potency [12] | Potency [13] | activity change, positive = activation [14] 13.8% | Potency [15] | Potency [16] | Potency [17] | Potency [18]

O=S(=O)(O)C(F)(F)C(F)(F)C(F)(F)C(F)(F)C(F)(F)C(F)(F)F
inactive: Potency [1] | Potency [2] | Potency [3] | Potency [4] | Potency [19] | Potency [5] | Potency [20] | Potency [9] | Potency [10] | outcome [11] | Potency [15] | Potency [16] | Potency [17]

CCN(CC)CCOC(=O)C(C)(c1ccccc1)c1ccccc1
inactive: Potency [1] | Potency [2] | Potency [3] | Potency [4] | Potency [19] | Potency [6] | Potency [7] | outcome [8] | Potency [9] | Potency [10] | outcome [11] | Potency [12] | activity change, positive = activation [14] 0.519% [at 42.5 µM] | Potency [15] | Potency [16] | Potency [17] | Potency [18]

CN1CCC(O)(c2ccc(F)cc2)C(C(=O)c2ccc(F)cc2)C1 (configuration not stated)
inactive: Potency [1] | Potency [2] | Potency [3] | Potency [4] | Potency [5] | Potency [6] | Potency [7] | outcome [8] | Potency [20] | Potency [9] | Potency [10] | outcome [11] | Potency [12] | activity change, positive = activation [14] 0.426% [at 42.5 µM] | Potency [15] | Potency [16] | Potency [17]

NC1=NC(=O)C(c2ccccc2)O1 (configuration not stated)
inactive: Potency [1] | Potency [2] | Potency [3] | Potency [4] | Potency [5] | Potency [6] | Potency [20] | Potency [9] | Potency [10] | outcome [11] | Potency [12] | Potency [15] | Potency [16] | Potency [17]

COc1cc(OC)nc(NC(=O)NS(=O)(=O)c2ncccc2C(=O)N(C)C)n1
inactive: Potency [1] | Potency [2] | Potency [3] | Potency [4] | Potency [5] | Potency [6] | Potency [20] | Potency [9] | Potency [10] | outcome [11] | Potency [12] | Potency [15] | Potency [16] | Potency [17] | Potency [18]

O=[N+]([O-])c1cccc2cccnc12
inactive: Potency [1] | Potency [2] | Potency [3] | Potency [4] | Potency [6] | Potency [20] | Potency [9] | Potency [10] | outcome [11] | Potency [12] | Potency [15] | Potency [16] | Potency [18]

CC(C(=O)c1ccccc1)N(C)C (configuration not stated)
inactive: Potency [1] | Potency [2] | Potency [3] | Potency [4] | Potency [6] | Potency [9] | Potency [10] | outcome [11] | Potency [12] | Potency [15] | Potency [16] | Potency [17] | Potency [18]

CCC/C(=N\OCC)C1=C(O)CC(CC(C)SCC)CC1=O (configuration not stated)
inactive: Potency [1] | Potency [2] | Potency [3] | Potency [4] | Potency [6] | Potency [9] | Potency [10] | outcome [11] | Potency [15] | Potency [17] | Potency [18]

Clc1cccc(N2CCNCC2)c1
inactive: Potency [1] | Potency [2] | Potency [3] | Potency [4] | Potency [5] | Potency [6] | Potency [9] | Potency [10] | Potency [12] | Potency [15] | Potency [16] | Potency [17] | Potency [18]

CCCCP(CCCC)CCCC
inactive: Potency [1] | Potency [2] | Potency [3] | Potency [4] | Potency [6] | Potency [20] | Potency [9] | Potency [10] | outcome [11] | Potency [12] | Potency [15] | Potency [16] | Potency [17] | Potency [18]

CC(C)COP(=O)(OCC(C)C)OCC(C)C
inactive: Potency [1] | Potency [2] | Potency [3] | Potency [4] | Potency [6] | Potency [7] | outcome [8] | Potency [9] | outcome [11] | Potency [13] | activity change, positive = activation [14] -2.2% | Potency [15] | Potency [16] | Potency [17]

c1cc2c(c(N3CCNCC3)c1)OCCO2
inactive: Potency [1] | Potency [2] | Potency [3] | Potency [4] | Potency [6] | Potency [20] | Potency [9] | Potency [10] | outcome [11] | Potency [12] | Potency [15] | Potency [16] | Potency [18]

Cc1ncc(CNC(=O)N(CCCl)N=O)c(N)n1
inactive: Potency [1] | Potency [2] | Potency [3] | Potency [4] | Potency [6] | Potency [9] | Potency [10] | Potency [12] | Potency [15] | Potency [16] | Potency [17] | Potency [18]
